# Results reported in article PMC5515408, “Sequence-specific DNA binding by MYC/MAX to low-affinity non-E-box motifs”.
# Whole data set: some 4,500 sequences, median “log2 normalized fluorescence” near -0.34, cut for the highest 2% near 3.3. The sample holds the highest values, similar sequences and a random draw of the others, so the mix is not that of the screen.
# Target: MAX:MAX (p21) (human, UniProt P61244-2 1-151)
# Assay: protein-binding microarray (anti-MAX antibody); PBM: 15 mM Tris-HCl pH 7.5, 100 mM KCl, 0.075% NP40, 7.5 mM beta-mercaptoethanol, 375 ng/ul BSA, 8 ng/ul poly(dA-dT):(dA-dT), 550 ng complex, 60 min, room tempe; high values mean tight binding
# Settings: protein: recombinant; tags: 6xHis; chain copies: 2; label: 3' end of printed strand (linker) attached to glass slide; dsDNA, one strand shown
# How it was run: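 A custom Agilent glass array held ~5000 unique 12-nt sequences in triplicate spots, made double-stranded by primer extension. His-tagged human MYC:MAX or MAX:MAX dimers (550 ng, produced in E. coli) were applied for 60 min at room temperature in Tris-KCl buffer, pH 7.5, with NP40, BSA and poly(dA-dT) competitor. Anti-MAX and secondary antibodies detected bound protein, with scanning at 543 nm, and binding is given as log2 normalized fluorescence.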
# MAX:MAX (p21), sequence (P61244 other isoform, or with tags, fused parts or gaps): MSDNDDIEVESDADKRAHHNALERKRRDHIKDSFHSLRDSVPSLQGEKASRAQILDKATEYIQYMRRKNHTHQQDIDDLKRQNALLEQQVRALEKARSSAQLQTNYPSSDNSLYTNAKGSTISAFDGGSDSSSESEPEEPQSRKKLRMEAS
row,Sequence,binding signal
1,CCGGCTGCCACGAGGAATTAATAGCTAAGATTACTATATCGACG,3.34 log2 normalized fluorescence
2,CCGGCTGCCACGTGCGATTAATAGCTAAGATTACTATATCGACG,3.47 log2 normalized fluorescence
3,CCGGCTGACACGGTATATTAATAGCTAAGATTACTATATCGACG,1.17 log2 normalized fluorescence
4,CCGGCTGACCCGTCGTATTAATAGCTAAGATTACTATATCGACG,-0.382 log2 normalized fluorescence
5,CCGGCGGACACGAGGTATTAATAGCTAAGATTACTATATCGACG,3.32 log2 normalized fluorescence
6,CCGGCTGACACGTGCTCTTAATAGCTAAGATTACTATATCGACG,3.24 log2 normalized fluorescence
7,CCGGCTGAAGACGGGTATTAATAGCTAAGATTACTATATCGACG,-0.654 log2 normalized fluorescence
8,CCGGCTTCCACGTGGTATTAATAGCTAAGATTACTATATCGACG,3.13 log2 normalized fluorescence
9,CCGGCTGAAGCGGGGTATTAATAGCTAAGATTACTATATCGACG,0.358 log2 normalized fluorescence
10,CCGGCTGAATCCCAGTATTAATAGCTAAGATTACTATATCGACG,-0.681 log2 normalized fluorescence
11,CCGGCTTACGCGTGGTATTAATAGCTAAGATTACTATATCGACG,3.27 log2 normalized fluorescence
12,CCGGCTGAATAAGCGTATTAATAGCTAAGATTACTATATCGACG,-0.651 log2 normalized fluorescence
13,CCGGCCGACACGTGCTATTAATAGCTAAGATTACTATATCGACG,3.18 log2 normalized fluorescence
14,CCGGCTGACACATGGTTTTAATAGCTAAGATTACTATATCGACG,3.37 log2 normalized fluorescence
15,CCGGCTCACACGTGGTTTTAATAGCTAAGATTACTATATCGACG,3.32 log2 normalized fluorescence
16,CCGGCTGACCGTGTGTATTAATAGCTAAGATTACTATATCGACG,1.49 log2 normalized fluorescence
17,CCGGCTAACACGAGGTATTAATAGCTAAGATTACTATATCGACG,3.28 log2 normalized fluorescence
18,CCGGCTGAGCATTTGTATTAATAGCTAAGATTACTATATCGACG,-0.22 log2 normalized fluorescence
19,CCGGCTGCCACGTGCTTTTAATAGCTAAGATTACTATATCGACG,3.14 log2 normalized fluorescence

row,Sequence,binding signal
1,CCGGCTGCGACGTGGTATTAATAGCTAAGATTACTATATCGACG,2.27 log2 normalized fluorescence
2,CCGGCAGACATGTGGTGTTAATAGCTAAGATTACTATATCGACG,3.1 log2 normalized fluorescence
3,CCGGCTGACATTCAGTATTAATAGCTAAGATTACTATATCGACG,0.265 log2 normalized fluorescence
4,CCGGCACTCACGTGGTATTAATAGCTAAGATTACTATATCGACG,3.13 log2 normalized fluorescence
5,CCGGCCGACACGTGGGCTTAATAGCTAAGATTACTATATCGACG,3.29 log2 normalized fluorescence
6,CCGGCTGACGTATCGTATTAATAGCTAAGATTACTATATCGACG,-0.167 log2 normalized fluorescence
7,CCGGCAGACACGAGGTTTTAATAGCTAAGATTACTATATCGACG,3.03 log2 normalized fluorescence
8,CCGGCTGACGATCTGTATTAATAGCTAAGATTACTATATCGACG,-0.62 log2 normalized fluorescence
9,CCGGCTGATCATATGTATTAATAGCTAAGATTACTATATCGACG,1.98 log2 normalized fluorescence
10,CCGGCTTAGACGTGGTATTAATAGCTAAGATTACTATATCGACG,1.04 log2 normalized fluorescence
11,CCGGCTGACACGTCGAATTAATAGCTAAGATTACTATATCGACG,1.45 log2 normalized fluorescence
12,CCGGCAGACACGTGGTATTAATAGCTAAGATTACTATATCGACG,3.08 log2 normalized fluorescence
13,CCGGCTGACGGTTCGTATTAATAGCTAAGATTACTATATCGACG,-0.498 log2 normalized fluorescence
14,CCGGCAGACACGCGATATTAATAGCTAAGATTACTATATCGACG,2.93 log2 normalized fluorescence
15,CCGGCTGACACGTGGAATTAATAGCTAAGATTACTATATCGACG,3.16 log2 normalized fluorescence
16,CCGGCTGACACGTGAAGTTAATAGCTAAGATTACTATATCGACG,3.15 log2 normalized fluorescence
17,CCGGCGAACATGTGGTATTAATAGCTAAGATTACTATATCGACG,3.2 log2 normalized fluorescence
18,CCGGCTGAGGGTTCGTATTAATAGCTAAGATTACTATATCGACG,-0.732 log2 normalized fluorescence
19,CCGGCTGAAGCCTGGTATTAATAGCTAAGATTACTATATCGACG,0.476 log2 normalized fluorescence

row,Sequence,binding signal
1,CCGGCTGACACGTGCTGTTAATAGCTAAGATTACTATATCGACG,3 log2 normalized fluorescence
2,CCGGCTCAGACGTGGTATTAATAGCTAAGATTACTATATCGACG,1.39 log2 normalized fluorescence
3,CCGGCTGACAATGGGTATTAATAGCTAAGATTACTATATCGACG,0.0164 log2 normalized fluorescence
4,CCGGCTGACACGTGGGATTAATAGCTAAGATTACTATATCGACG,3.16 log2 normalized fluorescence
5,CCGGCTAACACGTTGTATTAATAGCTAAGATTACTATATCGACG,3.12 log2 normalized fluorescence
6,CCGGCTGAATGTGGGTATTAATAGCTAAGATTACTATATCGACG,0.753 log2 normalized fluorescence
7,CCGGCTGAGCAGGGGTATTAATAGCTAAGATTACTATATCGACG,0.451 log2 normalized fluorescence
8,CCGGCTGATGGTAGGTATTAATAGCTAAGATTACTATATCGACG,0.124 log2 normalized fluorescence
9,CCGGCTGACAAGTTGTATTAATAGCTAAGATTACTATATCGACG,-0.304 log2 normalized fluorescence
10,CCGGCTGATACATAGTATTAATAGCTAAGATTACTATATCGACG,-0.533 log2 normalized fluorescence
11,CCGGCTGACTCGTGCTATTAATAGCTAAGATTACTATATCGACG,3.13 log2 normalized fluorescence
12,CCGGCTCTCACGTGGTCTTAATAGCTAAGATTACTATATCGACG,3.06 log2 normalized fluorescence
13,CCGGCTGAGTCGAGGTATTAATAGCTAAGATTACTATATCGACG,-0.576 log2 normalized fluorescence
14,CCGGCGGCCACGTGGTATTAATAGCTAAGATTACTATATCGACG,3.16 log2 normalized fluorescence
15,CCGGCTGACCGCGTGTATTAATAGCTAAGATTACTATATCGACG,3.4 log2 normalized fluorescence
16,CCGGCCGACGCGTGGTATTAATAGCTAAGATTACTATATCGACG,3.33 log2 normalized fluorescence
17,CCGGCTGACACGTGGGGTTAATAGCTAAGATTACTATATCGACG,3.36 log2 normalized fluorescence
18,CCGGCTGGCACGTGGCATTAATAGCTAAGATTACTATATCGACG,3.03 log2 normalized fluorescence
19,CCGGCTGAGATCACGTATTAATAGCTAAGATTACTATATCGACG,0.425 log2 normalized fluorescence
